Assay outcomes deposited in PubChem by National Center for Advancing Translational Sciences (NCATS).
Pf growth 96h: P. falciparum growth inhibition at 96 hours; P. falciparum luciferase reporter growth, 96 h; Potency, µM (series often up to 28.7 µM), for inactives: at the top dose activity change, negative = inhibition, hits mostly inhibitors; actives 6.9% (n = 320,000); AID 504834; note: potency is the fitted concentration of half-maximal effect; % is set by controls: 0 for no effect and ±100 for the full control effect
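Cell-based qHTS: luciferase-tagged P. falciparum in erythrocytes (2% hematocrit, 0.05% parasitemia final) incubated with compounds for 96 hours, 37 C, 5% CO2; luciferase detection reagent then added and luminescence measured.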
Giardia FBPA inh: inhibitors of Giardia lamblia fructose-1,6-bisphosphate aldolase; AID 2451; actives 0.71% (n = 290,000); purified Giardia FBPA; Potency, µM (top dose mostly 59.6 µM), without a hit: at the top dose activity, negative = inhibition, usual class: inhibitors; A8B2U2; note: potency is the fitted concentration of half-maximal effect; % is set by controls: 0 for no effect and ±100 for the full control effect; nearly all actives have a fitted effect of over 55% in size
Target sequence (A8B2U2 whole entry, looked up): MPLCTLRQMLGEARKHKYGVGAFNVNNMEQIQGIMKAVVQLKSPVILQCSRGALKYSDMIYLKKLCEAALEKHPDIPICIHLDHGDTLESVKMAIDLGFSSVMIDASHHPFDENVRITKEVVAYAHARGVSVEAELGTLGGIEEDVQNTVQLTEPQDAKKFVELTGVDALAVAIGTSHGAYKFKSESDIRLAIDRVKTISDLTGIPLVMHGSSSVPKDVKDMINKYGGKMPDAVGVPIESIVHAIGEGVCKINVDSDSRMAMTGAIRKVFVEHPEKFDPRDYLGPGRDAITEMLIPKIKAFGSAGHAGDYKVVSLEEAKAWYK
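40 nM FBPA preincubated 10 min at RT with compound (up to 57.5 uM final), then substrate plus GAPDH/TPI/NAD/arsenate coupling and diaphorase/resazurin added. Fluorescence read after 20 min at RT, 525/598 nm.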
NS1 inh: blocks influenza NS1 protein function. Potency, µM (series often up to 46.1 µM), for the others: at the top dose activity, positive = more growth. actives 0.4% (n = 270,000); calls by dose curve; note: potency is the fitted concentration of half-maximal effect; actives are rising curves; nearly all actives have a fitted effect of over 50% in size
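Recovery from NS1-induced slow growth read by OD600 in budding yeast switched to galactose assay medium (pH 6.0, -URA) at 1:100 dilution. Compound 23 nl per well; the matching strain lacking NS1 serves as control.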
CHX counter: affects cycloheximide protein synthesis inhibition readout, counter-screen; cell reporter, cycloheximide protein synthesis inhibition counterscreen; max response, %; actives 12% (n = 300,000); in the data active = max response mostly above about 13%, no sharp cut-off; inactive = mostly below about 14%; note: read at 38.3 µM for the half of the compounds with a filed dose; 0% is about no effect
Shiga toxin inh: blocks Shiga toxin action in Vero cells; Vero cells, Shiga toxin protein synthesis inhibition reporter; inhibition, % at 38.7 µM; actives 9.2% (n = 290,000); in the data active = inhibition mostly above about 28%, no sharp cut-off; inactive = mostly below about 43%; note: 0% is about no effect
Pf growth 48h: inhibits P. falciparum growth in the first generation, 48 h | P. falciparum luciferase growth in erythrocytes, 48 h | Potency, µM (series often up to 28.7 µM), for inactives: at the highest dose activity change, negative = inhibition, actives largely listed as inhibitors | actives 5.9% (n = 310,000); note: potency is the fitted concentration of half-maximal effect; % is set by controls: 0 for no effect and ±100 for the full control effect
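Read-out is firefly luciferase luminescence from an integrated reporter in P. falciparum, so falling signal marks reduced parasite growth. Infected erythrocytes were at 2% hematocrit and 0.1% parasitemia (final) in Albumax-supplemented RPMI 1640.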
The depositor's hits bear a star; ? = inconclusive; · = no result shown; + = active, no number; [ ] = another dose, or the depositor's remark. The list is not random: actives were taken first. Their share in the collection is about 21%. Unless noted, calls come from the whole dose curve; as a rule, active = well fitted curve in the direction sought with a large enough effect; inconclusive = small, poorly fitted or top-dose-only effect, or another doubt; inactive = no such curve, though single readings can be large; an effect the other way counts as inactive or inconclusive.

SMILES	Pf growth 96h	Giardia FBPA inh	NS1 inh	CHX counter	Shiga toxin inh	Pf growth 48h
Cc1csc(=NC(=O)c2ccccc2)n1Cc1ccco1	26%	10%	-14%	11	28	0%
O=C(Nc1cnn(Cc2ccc(Cl)c(Cl)c2)c1)C12CC3CC(CC(C3)C1)C2	7.4µM*	-18%	17%	-1	9	13µM*
CCC(C)[C@H](NC(=O)c1cc2cc(Cl)ccc2n1C)C(=O)N1CCC[C@H]1C(=O)O (stereo not given in full)	-4%	-10%	29%	1	-6	18%
COc1ccccc1CNCc1cc(OC)c(OC)cc1OC	·	-13%	-1%	-3	-4	-5%
Nc1ccc(-c2nc3ncccc3o2)c(O)c1	111%	10%	-43%	21*	69*	-3%[0.00184 µM]
CCOc1c(C)cnc2c1c(=O)n(Cc1c(F)cccc1Cl)c(=O)n2C	-1%	1%	-14%	-3	2	-11%
COc1ccc(OC)c(N=CC2=C(O)CC(C)(C)CC2=O)c1	·	-19%	-70%	4	-5	7%
Cc1ccc(NC(=O)c2ccc(NCCN)c([N+](=O)[O-])c2)cc1Cl	7%	8%	18%	4	22	4.1µM*
COC(=O)c1[nH]c2ccc(C)cc2c1NC(=O)CN1CCc2cc(OC)c(OC)cc2C1	?	-6%	-8%	-3	-16	?
Nn1c(Cc2cccc3ccccc23)n[nH]c1=S	5%	?	·	7	16	0%
O=C1OC(C(=O)NCc2ccccc2)Cc2ccccc21 (stereo not given)	8%	5%	·	15	14	57%
CCOc1cc(CNc2ccc(S(N)(=O)=O)cc2)ccc1OCC(=O)NC(C)(C)C	?	6%	2%	6	-8	21%
CCN1CCc2c(sc(NC(=O)c3ccc(C(=O)c4ccccc4)cc3)c2C(N)=O)C1	?	-26%	-3%	-3	-11	?
O=C(O/N=C1\CCCc2ccccc21)c1cccc(Cl)c1	15%	-3%	-14%	13*	7	35%
COc1ccc(CCN2CC(C(=O)N(C)CC(=O)Nc3cccc(F)c3)CC2=O)cc1OC (stereo not given)	24%	·	1%	-3	-3	3%
COc1ccc2c(c1)O[C@H](c1ccc3c(c1)OCO3)[C@@H](OC(=O)NCc1ccc3c(c1)OCO3)C2=O	·	-4%	·	·	·	·
CSc1ccc(CN(C)C(=O)CNC(=O)c2ccc3c(c2)OCO3)cc1	8.3µM*	·	·	·	·	4.1µM*
O=C(CC(Nc1ccccc1Cl)C(=O)OCC(=O)c1cccs1)c1ccccc1 (stereo not given)	132%	1%	-21%	53*	69*	318%
CC(C)(C)n1cnc2cc(NS(=O)(=O)c3ccccc3)ccc21	11%	-1%	1%	18*	24	?
O=[N+]([O-])c1ccc(/C=N/Nc2ccccn2)cc1	?	-5%	-3%	20*	60*	63%
CCOC(=O)Cc1c(C)nc2c(-c3ccc(Cl)cc3)cnn2c1C	13%	-5%	0%	18	49*	?
COC(=O)C/C=C\[C@@H](C)[C@@H](/C=N\O[C@@H](C)CN1CCCc2nc(C)c(C)cc21)NS(=O)(=O)c1ccc(C)cc1	·	-2%[12.9 µM]	·	·	·	·
CC(C)C[C@H]1CN=C(Nc2ccccc2)N1CC1CCC1	-5%	5%	-13%	-2	-11	-7%
O=C1COc2ccc3ccccc3c21	19%	-3%	1%	16*	40	31%
COc1cc(NC(=S)NCC2CCCO2)c(OC)cc1Cl (stereo not given)	8.3µM*	1%	3%	-1	-3	-11%
SMILES	Pf growth 96h	Giardia FBPA inh	NS1 inh	CHX counter	Shiga toxin inh	Pf growth 48h
c1ccc(Oc2nc(-c3cccnc3)nc3ccccc23)cc1	?	6%	-34%	-1	7	10µM*
CCOC(=O)N1CCN(S(=O)(=O)c2ccc(C(=O)N(CCN(CC)CC)c3nc4ccc(C)cc4s3)cc2)CC1	-10%	-25%	-14%	23*	19	-19%
O=C(Nc1cccc(Cl)c1N1CCCC1)c1ccc([N+](=O)[O-])o1	14%	-5%	·	-1	1	?
CCOc1ccc(NC(=S)N2CCC(c3ccc(C)cc3)C2)cc1 (stereo not given)	3%	11%	2%	-2	-8	8%
COc1cc([N+](=O)[O-])ccc1N	9.3µM*	1%	-5%	0	-5	11%
COc1ccc(C)cc1NC(=O)C1CCN(C(=O)Cc2ccccc2)CC1	18%	3%	·	-1	-9	?
CNC(=O)Nc1ccc2nc(C)sc2c1	-3%	3%	-2%	16*	18	50%
C/C(=N\NC(=O)c1nnn(-c2nonc2N)c1-c1ccc2c(c1)OCO2)c1ccc(F)cc1	4.7µM*	·	12%	-3	-5	?
Oc1[nH]c2ccccc2c1N=Nc1nc(Nc2ccccc2)nc(N2CCOCC2)n1	?	2%	5%	-1	11	6.6µM*
Brc1ccc(-c2csc(NC3=NCCCCC3)n2)cc1	13µM*	1%	-1%	24*	36	57%
CC(=O)NC1CC2CCCC(C1)N2CC(=O)N1CCCc2ccccc21 (stereo not given)	-28%	0%	-3%	-1	15	6%
Cn1c(CN2CCCC2)nc2cc(NS(=O)(=O)c3ccccc3)ccc21	0%	-4%	0%	-1	-8	-6%
N#Cc1nc(-c2ccco2)oc1NCc1ccccc1Cl	0%	2%	-56%	12*	44	-14%
BrC(=C\c1ccccc1)/C=N/N1CCN(c2ccccc2)CC1	22%	-18%	-3%	14	46	30%
CCOC(=O)C1(Cc2cccc(OC)c2)CCN(Cc2cccnc2)CC1	30%	2%	-6%	35*	99*	96%
Cc1ccc(-c2csc(NC(=O)c3c(C)noc3C)n2)cc1C	-25%	·	·	·	·	-22%
CCOc1ccc(N(C(C)C(=O)N2CCCC2)S(C)(=O)=O)cc1 (stereo not given)	-102%	4%	-61%	-3	2	6%
CCC(=O)Nc1cccc(NC(=O)CSc2nnnn2Cc2ccccc2)c1	2.1µM*	1%	?	-6	-23	27%
ClC(/C=N/n1cnnc1)=C/c1ccccc1	12µM*	0%	-8%	1	6	12µM*
Cc1cc(C)n(CCOc2ccc(Br)cc2)n1	?	0%	-16%	-1	-5	-13%
C=CCc1c(C)[nH]c2ccc(C)cc2c1=O	·	2%	-46%	31*	70*	1.5µM*
COc1ccc(NC(=O)CN2CCC(C(N)=O)(N3CCCCC3)CC2)cc1	29%	4%	11%	-4	-17	·
COc1cc(/C=C/c2nc3ccccc3c(=O)[nH]2)cc(OC)c1OC	13%	-23%	-1%	28*	48	33%
CCOC(=O)Nc1ccc2c(c1)N(C(=O)CN1CCN(CCO)CC1)c1ccccc1CC2	12µM*	?	12%	4	-10	?
